Experimental data: the supplement of paper PMC10849652
The full data set covers some 7,900 targets. This sample favours those with a hit. About 0.6% of all pairs of compound and target were hits.

Columns and labels:
Assay in all cases: log2 fold change, soluble protein after heating vs DMSO (PISA); higher = thermal stabilisation; K562 cells, 10 uM, 30 min; active = over 0.2 and 3.5 SD of the protein, either way, in both replicates (recomputed)
[1] = compound: Cc1ccc(NC(=O)c2ccc(CN3CC[C@H](N(C)C)C3)c(C(F)(F)F)c2)cc1Nc1nccc(-c2cncnc2)n1 [bafetinib]
How it was run: (§1)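 K562 cells at 2×10^6 cells/mL were treated with 10 μM compound for 30 min. Aliquots were heated for 3 min across 48°C-58°C, pooled, and extracted in PBS with 0.5% NP-40 at 4°C; soluble protein was the supernatant after 21,000xg for 90 min. Soluble protein was quantified by TMTpro 16plex LC-MS/MS with channel sums equalised, and reported as log2 fold change in thermal stability against DMSO controls, with values from duplicates.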

[2] = compound: Cc1cccc(CC(=O)N2CCc3c2ccc(-c2cn(C)c4ncnc(N)c24)c3F)n1
How it was run: as §1

[3] = compound: Cc1nc(Nc2ncc(C(=O)Nc3c(C)cccc3Cl)s2)cc(N2CCN(CCO)CC2)n1 [dasatinib]
How it was run: as §1

[4] = compound: Cn1cc(-c2ccc3c(c2)CCN3C(=O)Cc2cccc(C(F)(F)F)c2)c2c(N)ncnc21
How it was run: as §1

[5] = compound: Cn1cc(-c2ccc3nnc(C(F)(F)c4ccc5ncccc5c4)n3n2)cn1
How it was run: as §1

[6] = compound: Cn1cncc1[C@@](N)(c1ccc(Cl)cc1)c1ccc2c(c1)c(-c1cccc(Cl)c1)cc(=O)n2C [tipifarnib]
How it was run: as §1

[7] = compound: FC(F)(F)c1ccc(/C=C/c2nc(COc3ccc(CCCCn4ccnn4)cc3)co2)cc1 [mubritinib]
How it was run: as §1

[8] = compound: NC(=O)Nc1cc(-c2cccc(F)c2)sc1C(=O)N[C@H]1CCCNC1
How it was run: as §1

[9] = compound: NC(=O)c1cnc(N[C@@H]2CCCC[C@@H]2N)nc1Nc1cccc(-n2nccn2)c1
How it was run: as §1

[10] = compound: NC1(c2ccc(-c3nc4ccn5c(=O)[nH]nc5c4cc3-c3ccccc3)cc2)CCC1
How it was run: as §1

[11] = compound: NCC(=O)Nc1ccc(-n2nc(C(F)(F)F)cc2-c2ccc3c(ccc4ccccc43)c2)cc1
How it was run: as §1

[12] = compound: Nc1ccccc1NC(=O)c1ccc(CNC(=O)OCc2cccnc2)cc1 [entinostat]
How it was run: as §1

[13] = compound: O=C(CCCCCCC(=O)Nc1ccccc1)NO [vorinostat]
How it was run: as §1

[14] = compound: O=C(CCCCCCNC(=O)c1cnc(N(c2ccccc2)c2ccccc2Cl)nc1)NO [citarinostat]
How it was run: as §1

[15] = compound: O=C(O)c1ccc2c(c1)nc(Nc1cccc(Cl)c1)c1ccncc12 [silmitasertib]
How it was run: as §1

[16] = compound: O=C1NC(=O)C(c2cnc3ccccn23)=C1c1cn2c3c(cc(F)cc13)CN(C(=O)N1CCCCC1)CC2
How it was run: as §1

[17] = compound: c1cc(OCCN2CCCCC2)cc(-c2n[nH]c3ccc(-c4nnc[nH]4)cc23)c1
How it was run: as §1

[18] = compound: Cc1cn(-c2cc(NC(=O)c3ccc(C)c(Nc4nccc(-c5cccnc5)n4)c3)cc(C(F)(F)F)c2)cn1 [nilotinib]
How it was run: as §1

[19] = compound: Cc1nc(Nc2n[nH]c3c2CN(C(=O)N[C@H](CN(C)C)c2ccccc2)C3(C)C)c2sccc2n1
How it was run: as §1

[20] = compound: Cc1ncc(-c2ccnc(Nc3ccc(S(C)(=O)=O)cc3)n2)n1C(C)C
How it was run: as §1

Measured: log2 fold change

EXOSC10 (UniProt Q01780)
active: [1] -0.63
inactive: [2] 0 | [3] 0.017 | [4] 0.152 | [5] 0.251 | [6] 0.195 | [7] 0.046 | [8] -0.49 | [9] -0.054 | [10] 0.014 | [11] -0.189 | [12] -0.339 | [13] 0.039 | [14] -0.125 | [15] 0.041 | [16] -0.044 | [17] 0.01

EVC2 (UniProt Q86UK5)
inactive: [1] -0.08 | [2] 0.023 | [18] -0.066 | [19] -0.092 | [3] -0.043 | [20] 0.131 | [4] -0.149 | [5] -0.148 | [6] 0.162 | [7] -0.053 | [8] -0.074 | [9] -0.129 | [10] 0.013 | [11] -0.268 | [12] 0.004 | [13] -0.071 | [14] 0.024 | [15] -0.042 | [16] 0.024 | [17] -0.114

CYP24A1 (UniProt Q07973)
Sequence of UniProt Q07973 (Q07973 whole entry, looked up): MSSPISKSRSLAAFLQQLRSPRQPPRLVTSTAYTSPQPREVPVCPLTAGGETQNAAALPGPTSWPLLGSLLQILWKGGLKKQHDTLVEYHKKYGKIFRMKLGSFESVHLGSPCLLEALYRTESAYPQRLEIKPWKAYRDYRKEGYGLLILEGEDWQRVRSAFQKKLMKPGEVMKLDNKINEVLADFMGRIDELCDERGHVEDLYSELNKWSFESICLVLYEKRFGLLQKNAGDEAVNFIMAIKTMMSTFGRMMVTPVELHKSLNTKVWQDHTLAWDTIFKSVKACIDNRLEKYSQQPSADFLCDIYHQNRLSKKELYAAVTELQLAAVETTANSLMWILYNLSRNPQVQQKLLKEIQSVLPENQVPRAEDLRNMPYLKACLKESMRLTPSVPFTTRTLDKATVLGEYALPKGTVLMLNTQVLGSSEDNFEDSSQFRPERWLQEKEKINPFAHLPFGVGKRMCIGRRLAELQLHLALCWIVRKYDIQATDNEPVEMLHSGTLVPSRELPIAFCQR
inactive: [1] 0.373 | [2] -0.049 | [18] 0.01 | [19] 0.167 | [3] 0.184 | [20] -0.105 | [5] -0.057 | [6] 0.101 | [7] -0.074 | [9] 0.045 | [10] 0.43 | [11] 0.21 | [13] 0.067 | [14] -0.002 | [15] 0.099 | [17] 0.109

ELMO1 (UniProt Q92556)
Sequence of UniProt Q92556 (Q92556 whole entry, looked up): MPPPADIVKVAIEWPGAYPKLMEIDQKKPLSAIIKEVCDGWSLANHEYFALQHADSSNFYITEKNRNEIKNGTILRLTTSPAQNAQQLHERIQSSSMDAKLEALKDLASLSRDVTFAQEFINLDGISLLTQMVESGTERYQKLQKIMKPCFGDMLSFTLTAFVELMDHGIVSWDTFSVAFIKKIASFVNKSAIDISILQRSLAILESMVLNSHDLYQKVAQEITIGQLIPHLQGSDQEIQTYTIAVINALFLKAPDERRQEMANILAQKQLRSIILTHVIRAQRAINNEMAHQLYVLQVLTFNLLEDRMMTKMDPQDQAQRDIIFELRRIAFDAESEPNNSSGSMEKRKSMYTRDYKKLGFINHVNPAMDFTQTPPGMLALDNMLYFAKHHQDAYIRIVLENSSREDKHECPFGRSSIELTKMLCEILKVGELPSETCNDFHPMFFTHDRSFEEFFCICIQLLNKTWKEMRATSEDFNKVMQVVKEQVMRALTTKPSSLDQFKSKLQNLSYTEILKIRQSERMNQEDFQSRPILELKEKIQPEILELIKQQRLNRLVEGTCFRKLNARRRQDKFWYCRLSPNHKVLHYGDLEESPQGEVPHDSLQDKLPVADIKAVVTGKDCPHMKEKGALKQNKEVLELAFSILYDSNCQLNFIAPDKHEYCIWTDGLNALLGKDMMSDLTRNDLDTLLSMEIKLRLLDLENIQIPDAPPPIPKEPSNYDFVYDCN
inactive: [1] 0.033 | [18] -0.038 | [19] 0.026 | [3] 0.03 | [20] -0.001 | [5] 0.06 | [7] -0.087 | [8] -0.07 | [10] -0.146 | [11] -0.316 | [12] 0.093 | [15] 0.04 | [16] -0.104

DCP2 (UniProt Q8IU60)
inactive: [3] 0.02 | [4] -0.021 | [5] -0.033 | [6] -0.112 | [8] -0.076 | [9] 0.009 | [11] -0.079 | [12] 0.048 | [16] 0.048

FAM135A (UniProt Q9P2D6)
inactive: [18] 0.054 | [19] -0.138 | [20] -0.054 | [8] 0.069 | [11] -0.024 | [12] -0.03 | [16] -0.088

ELAC1 (UniProt Q9H777)
Sequence of UniProt Q9H777 (Q9H777 whole entry, looked up): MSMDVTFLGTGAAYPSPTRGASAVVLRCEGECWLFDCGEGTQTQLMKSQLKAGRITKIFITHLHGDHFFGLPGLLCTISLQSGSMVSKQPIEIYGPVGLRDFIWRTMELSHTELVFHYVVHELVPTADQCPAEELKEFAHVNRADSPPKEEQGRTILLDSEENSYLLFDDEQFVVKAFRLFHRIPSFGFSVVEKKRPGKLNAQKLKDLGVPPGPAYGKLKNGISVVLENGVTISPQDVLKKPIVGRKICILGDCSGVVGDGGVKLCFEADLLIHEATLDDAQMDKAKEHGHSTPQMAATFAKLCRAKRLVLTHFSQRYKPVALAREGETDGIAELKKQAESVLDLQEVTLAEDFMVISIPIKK
inactive: [2] 0.124 | [18] 0.145 | [19] -0.111 | [3] -0.073 | [20] -0.103 | [4] -0.032 | [6] 0.036 | [8] 0.014 | [9] 0.053 | [11] -0.082 | [12] -0.202 | [13] 0.285 | [14] 0.05 | [16] 0.075 | [17] -0.05

FAM117B (UniProt Q6P1L5)
inactive: [2] 0.01 | [3] 0.207 | [4] -0.029 | [5] 0.072 | [9] -0.159 | [11] 0.229 | [13] 0.059 | [14] -0.047 | [16] -0.144 | [17] 0.105

DOP1A (UniProt Q5JWR5)
inactive: [1] -0.091 | [7] 0.127 | [10] 0.106 | [11] -0.051 | [15] -0.056 | [16] 0

EIF4G1 (UniProt Q04637)
inactive: [2] 0.017 | [3] -0.191 | [4] -0.032 | [9] -0.14 | [11] -0.075 | [13] 0.085

CTNNBL1 (UniProt Q8WYA6)
Sequence of UniProt Q8WYA6 (Q8WYA6 whole entry, looked up): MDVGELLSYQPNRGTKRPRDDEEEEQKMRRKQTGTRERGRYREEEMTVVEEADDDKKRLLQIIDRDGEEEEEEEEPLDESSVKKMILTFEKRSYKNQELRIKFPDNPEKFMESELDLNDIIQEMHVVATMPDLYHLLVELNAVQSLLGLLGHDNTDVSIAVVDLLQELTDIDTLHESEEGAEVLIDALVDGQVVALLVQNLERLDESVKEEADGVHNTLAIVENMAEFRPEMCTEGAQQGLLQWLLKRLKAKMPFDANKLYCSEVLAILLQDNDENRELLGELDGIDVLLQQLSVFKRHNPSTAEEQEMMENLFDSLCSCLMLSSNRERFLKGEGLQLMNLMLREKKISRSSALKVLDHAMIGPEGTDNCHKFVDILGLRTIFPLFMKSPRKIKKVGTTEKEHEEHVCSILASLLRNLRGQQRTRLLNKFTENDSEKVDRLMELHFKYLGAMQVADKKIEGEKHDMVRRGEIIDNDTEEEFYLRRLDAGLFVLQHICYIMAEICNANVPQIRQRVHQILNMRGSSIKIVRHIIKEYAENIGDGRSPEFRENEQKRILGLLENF
inactive: [1] -0.12 | [6] 0.022 | [11] 0.175 | [14] 0.057 | [17] -0.068

DBNL (UniProt Q9UJU6)
inactive: [4] 0.308

DNAJB1 (UniProt M0R128)
inactive: [1] -0.252 | [4] -0.022 | [11] -0.151

EEF2K (UniProt O00418)
Sequence of UniProt O00418 (O00418 whole entry, looked up): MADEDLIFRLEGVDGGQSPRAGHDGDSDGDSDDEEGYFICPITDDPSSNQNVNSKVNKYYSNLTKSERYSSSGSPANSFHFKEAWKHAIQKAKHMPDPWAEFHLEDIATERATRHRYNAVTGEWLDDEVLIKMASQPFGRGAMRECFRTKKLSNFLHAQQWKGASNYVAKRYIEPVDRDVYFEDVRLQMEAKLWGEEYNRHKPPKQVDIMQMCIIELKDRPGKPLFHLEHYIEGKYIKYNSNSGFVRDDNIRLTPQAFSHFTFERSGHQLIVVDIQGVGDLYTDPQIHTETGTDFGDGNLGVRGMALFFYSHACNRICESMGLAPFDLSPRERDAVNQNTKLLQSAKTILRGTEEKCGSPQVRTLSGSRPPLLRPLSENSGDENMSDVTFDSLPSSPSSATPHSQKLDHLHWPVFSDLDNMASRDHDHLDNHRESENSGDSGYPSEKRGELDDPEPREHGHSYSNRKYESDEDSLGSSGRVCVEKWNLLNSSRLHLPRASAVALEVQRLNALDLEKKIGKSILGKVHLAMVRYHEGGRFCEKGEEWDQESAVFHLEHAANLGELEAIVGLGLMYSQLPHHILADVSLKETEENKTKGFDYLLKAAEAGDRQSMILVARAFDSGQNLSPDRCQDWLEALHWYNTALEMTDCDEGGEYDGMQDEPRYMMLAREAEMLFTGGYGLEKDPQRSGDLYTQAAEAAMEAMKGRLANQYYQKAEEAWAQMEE
inactive: [2] 0.007 | [4] -0.108 | [5] 0 | [6] -0.092 | [7] -0.371 | [10] -0.119 | [11] -0.114 | [13] 0.19 | [14] -0.05 | [15] 0.216 | [16] 0.178 | [17] 0.012

CTSS (UniProt P25774)
Sequence of UniProt P25774 (P25774 whole entry, looked up): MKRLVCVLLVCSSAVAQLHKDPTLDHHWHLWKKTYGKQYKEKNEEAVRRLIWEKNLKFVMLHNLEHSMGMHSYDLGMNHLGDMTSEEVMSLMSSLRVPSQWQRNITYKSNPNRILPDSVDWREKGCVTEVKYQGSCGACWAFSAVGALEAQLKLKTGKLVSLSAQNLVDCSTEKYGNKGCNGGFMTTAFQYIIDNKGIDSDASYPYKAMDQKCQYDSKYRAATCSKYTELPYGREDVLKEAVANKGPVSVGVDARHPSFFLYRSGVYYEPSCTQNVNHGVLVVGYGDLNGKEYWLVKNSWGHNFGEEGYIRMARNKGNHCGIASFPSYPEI
inactive: [2] -0.063 | [3] 0.052 | [4] -0.07 | [5] -0.028 | [8] -0.054 | [11] 0.053 | [12] -0.013 | [13] 0.15 | [14] 0.19 | [17] -0.089

EIF3J isoform 2 (UniProt O75822)
Sequence of UniProt O75822 (O75822 whole entry, looked up): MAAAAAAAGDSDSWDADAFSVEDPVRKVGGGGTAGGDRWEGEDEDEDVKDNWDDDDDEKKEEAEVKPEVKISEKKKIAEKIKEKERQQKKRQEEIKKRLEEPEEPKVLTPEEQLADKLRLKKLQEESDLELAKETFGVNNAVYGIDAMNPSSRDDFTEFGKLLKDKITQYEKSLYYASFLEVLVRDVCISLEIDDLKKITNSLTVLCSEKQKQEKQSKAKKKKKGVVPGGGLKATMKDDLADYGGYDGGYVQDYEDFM
inactive: [1] -0.033 | [18] -0.101 | [19] -0.016 | [3] 0.017 | [20] -0.013 | [6] 0.078 | [7] 0.1 | [8] -0.094 | [9] -0.197 | [10] -0.102 | [11] 0.023 | [12] -0.041 | [15] -0.11 | [16] 0.002

DCAF4 (UniProt Q8WV16)
Sequence of UniProt Q8WV16 (Q8WV16 whole entry, looked up): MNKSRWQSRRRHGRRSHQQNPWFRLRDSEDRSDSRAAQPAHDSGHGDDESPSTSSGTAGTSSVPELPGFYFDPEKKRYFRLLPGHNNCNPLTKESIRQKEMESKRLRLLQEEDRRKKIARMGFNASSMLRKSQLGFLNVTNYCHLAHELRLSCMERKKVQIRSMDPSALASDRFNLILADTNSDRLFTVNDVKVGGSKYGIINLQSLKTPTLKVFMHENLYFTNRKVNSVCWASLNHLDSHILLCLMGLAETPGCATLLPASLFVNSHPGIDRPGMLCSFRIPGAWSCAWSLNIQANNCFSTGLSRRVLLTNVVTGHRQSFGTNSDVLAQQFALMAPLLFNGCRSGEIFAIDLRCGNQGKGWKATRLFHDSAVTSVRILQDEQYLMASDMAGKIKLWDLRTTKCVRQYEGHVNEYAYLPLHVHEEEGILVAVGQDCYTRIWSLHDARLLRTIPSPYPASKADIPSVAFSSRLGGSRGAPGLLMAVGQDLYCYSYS
active: [2] -0.423
inactive: [18] -0.204 | [19] -0.007 | [3] 0.11 | [20] -0.093 | [5] 0.079 | [7] 0.094 | [8] -0.046 | [10] -0.127 | [12] 0.005 | [13] 0.238 | [14] -0.1 | [15] 0.066 | [16] -0.096 | [17] -0.094

DDX11 (UniProt Q96FC9)
Sequence of UniProt Q96FC9 (Q96FC9 whole entry, looked up): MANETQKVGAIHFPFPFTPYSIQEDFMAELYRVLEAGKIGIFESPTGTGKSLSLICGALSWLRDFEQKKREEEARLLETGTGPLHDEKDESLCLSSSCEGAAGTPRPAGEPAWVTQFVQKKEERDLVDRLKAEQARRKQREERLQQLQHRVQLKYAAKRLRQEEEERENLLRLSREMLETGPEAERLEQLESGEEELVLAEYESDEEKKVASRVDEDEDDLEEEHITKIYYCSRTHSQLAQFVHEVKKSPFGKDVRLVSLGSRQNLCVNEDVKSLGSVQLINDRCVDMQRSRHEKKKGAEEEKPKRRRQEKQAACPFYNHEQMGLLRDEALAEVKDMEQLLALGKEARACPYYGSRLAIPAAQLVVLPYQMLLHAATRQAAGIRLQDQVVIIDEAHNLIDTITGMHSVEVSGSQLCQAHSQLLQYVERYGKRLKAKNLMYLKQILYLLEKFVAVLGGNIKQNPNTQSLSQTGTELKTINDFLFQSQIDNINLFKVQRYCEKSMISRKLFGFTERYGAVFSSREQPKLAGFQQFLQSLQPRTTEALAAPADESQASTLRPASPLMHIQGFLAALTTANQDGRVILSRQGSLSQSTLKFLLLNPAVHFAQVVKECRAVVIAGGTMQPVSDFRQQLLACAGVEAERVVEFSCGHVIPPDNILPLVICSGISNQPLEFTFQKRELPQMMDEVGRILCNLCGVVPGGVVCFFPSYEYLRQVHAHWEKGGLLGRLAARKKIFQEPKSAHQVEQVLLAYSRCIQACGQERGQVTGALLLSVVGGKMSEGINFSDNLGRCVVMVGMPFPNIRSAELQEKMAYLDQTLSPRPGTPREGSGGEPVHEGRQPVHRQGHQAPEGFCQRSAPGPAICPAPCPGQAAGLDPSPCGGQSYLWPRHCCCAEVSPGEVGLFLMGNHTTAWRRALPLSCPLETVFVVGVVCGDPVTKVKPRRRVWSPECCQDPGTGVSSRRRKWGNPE
inactive: [1] -0.012 | [18] 0.098 | [19] 0.033 | [3] 0.061 | [20] 0.098 | [5] -0.132 | [6] 0.005 | [7] -0.015 | [8] -0.1 | [9] -0.099 | [10] -0.061 | [11] 0.032 | [12] -0.009 | [15] 0.191 | [16] -0.007
